The panel holds about 79,000 compounds, 15% with a hit somewhere; the sample as a whole holds those more often. Unmarked numbers belong to inactive results. Calls of active or inactive are those of the source. Rule as the data show it: active = growth inhibition above about 70%; inactive = the rest.
Test: NCI Yeast Anticancer Drug Screen. Data for the sgs1 mgt1 strain (AID 161);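 also: 0% = growth of cultures given vehicle only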
Settings: S. cerevisiae sgs1 mgt1 strain, at 50.0 µM, active compounds read high
Procedure: Growth inhibition of yeast strains with defined genetic alterations is measured as a screen for potential anti-cancer activity. Selected strains with alterations in DNA damage repair or cell cycle control were exposed to compounds and growth inhibition was measured relative to vehicle treated controls. The strain used in this assay is sgs1 mgt1

Row | SMILES | growth inhibition
1 | CCOC(=O)c1sc(N)nc1C | -17.2%
2 | CCCCC/C(C)=C(\C#N)C(=O)OC | -19.2%
3 | NC(Cc1ccccc1F)C(=O)O (stereo not given) | 5.4%
4 | Cn1c(=O)c2c(nc(Br)n2CC(=O)CF)n(C)c1=O | -3.75%
5 | O=S(=O)(c1ccccc1)N1CCCCN(S(=O)(=O)c2ccccc2)COC1 | -1.65%
6 | COc1cc(OC)c(NC(=O)ON2C(=O)c3ccccc3C2=O)cc1Cl | -2.3%
7 | CC(=O)Oc1cc2c3ccccc3ccc2c2ccccc12 | 10.1%
8 | CCOC(=O)c1noc(Oc2ccc(Cl)cc2Cl)n1 | -10.8%
9 | Cn1c(=O)oc2cc([N+](=O)[O-])c(Cl)cc21 | -0.85%
10 | COCCNC(c1ccccc1)C(O)c1ccccc1 (stereo not given) | -5.15%
11 | COc1ccc(N(Cc2ccc(C)o2)C(=S)Nc2ccccc2)cc1 | 9.7%
12 | CCOC(=O)c1cnc2c(cnn2C(C)C)c1NN | 48.2%
13 | CCOC1OC(C(O)CO)C(O)C(O)C1O (stereo not given) | -1.9%
14 | Cc1ccc(C)c(NC(=S)Nc2ccccc2)c1 | 3.5%
15 | NNC(=O)COc1ccc(Br)cc1Br | -5.15%
16 | CC(C)C(Br)CCC1=CCC(Br)(Br)C1 (stereo not given) | 88.5% (active)
17 | C/C(CC(c1ccccc1)c1ccccc1)=N\Nc1ccc([N+](=O)[O-])cc1[N+](=O)[O-] | 14.4%
18 | O=C(Nc1ccc(S(=O)(=O)NC2CCCCC2)cc1)OC1CCCCCC1 | 7.75%
19 | C[C@H]1C[C@H]2[C@@H]3CC[C@@]4(OCC4=O)[C@@]3(C)C[C@H](O)[C@]2(F)[C@@]2(C)C=CC(=O)C=C12 | 1.6%
20 | C[N+]1=C2[B-](C(C)(C)C)=[N+](C(C)(C)C)[B-]2(C(C)(C)C)[N+](C)=C2[B-](C(C)(C)C)=[N+](C(C)(C)C)[B-]21C(C)(C)C (stereo not given) | 9.35%

Row | SMILES | growth inhibition
21 | CCOC(=O)C1=C(C)OC(=O)CC1C (stereo not given) | 3.75%
22 | COc1ccc(/C=N/SC(c2ccccc2)(c2ccccc2)c2ccccc2)cc1 | 13.2%
23 | COc1ccc(C(=O)N2CCN(C)CC2)cc1OC | -8.3%
24 | O=C(O)COc1c(F)cc(F)cc1Cl | 18.4%
25 | CCOC(=O)c1[nH]c2ccc(O)c3c2c1CCC3=O | -3.6%
26 | COc1cc2c(cc1OC)-c1cc3cc(OC)c(OC)cc3c(C)[n+]1CC2 (tested in a mixture with another compound) | 11.9%
27 | CC/C=C/C(C)c1cc(C(=O)O)ccc1OC (stereo not given) | 13.4%
28 | C(/C=C/c1ccccc1)=C1SCCCS1 | -4.7%
29 | BrCC1OCC2(CO1)COC(CBr)OC2 (stereo not given) | -7%
30 | O=C1OC(=O)C2C1C1c3ccccc3C2(Br)c2ccccc21 (stereo not given) | -0.45%
31 | CSC(=O)Oc1ccc([N+](=O)[O-])cc1 | -6.7%
32 | CN(O)C(=O)c1ccccc1 | -6.35%
33 | N#C/C1=C(\C#N)CCC2(C#N)C3C=CC(O3)C2(C#N)CC1 (stereo not given) | -0.65%
34 | CCOC(=O)/C(C#N)=C/Nc1ccncc1 | 16.2%
35 | O=c1c(-c2ccccc2)c2oc(c1-c1ccccc1)CS(=O)(=O)CCC2 | 16%
36 | NCCNCc1ccccc1 | 2.85%
37 | O=C(O)c1c[nH]c2cc(O)ccc2c1=O | -4.75%
38 | C[n+]1ccc(Nc2ccc(NC(=O)c3ccc(N)cc3)cc2)cc1 | 8.6%
39 | COc1ccccc1Br | -2%
40 | Nc1cc(N)[nH]c(=S)n1 | 13.9%

— PubChem BioAssay (NCI)
